Assay [1] is described as follows: qHTS assay to identify small molecule agonists of the vitamin D receptor (VDR) signaling pathway - cell viability counter screen (AID 743224). Also: nearly all actives have a fitted effect of over 50% in size. Also: potency is read from the fitted curve at half-maximal effect. The essentials: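 Compounds were pin-transferred onto VDR-bla cells plated 4 h earlier; following 16 h incubation at 37C, cell viability was quantified by CellTiter-Glo luminescence after 30 min at room temperature.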
On the technique in general: In qHTS, concentration-response curves come from the screen itself.

Assay [2] in a line: qHTS assay to identify small molecule antagonists of the vitamin D receptor (VDR) signaling pathway - cell viability counter screen (AID 743225). Also: nearly all actives have a fitted effect of over 50% in size. The essentials:
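Same-well multiplex: following 16 h treatment of HEK 293T cells carrying a UAS-driven beta-lactamase reporter with compound and agonist (3 nM final), and a 2 h FRET substrate step, CellTiter-Glo was added and luminescence read after 30 min.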

A short description of assay [3]: qHTS assay to identify small molecule agonists of the NFkB signaling pathway (AID 1159509; active = well fitted curve in the direction sought with a large enough effect in the signal ratio in the repeat runs, not every such curve was filed as active; the % refers to the signal ratio; also: series mostly up to about 61 µM). The essentials: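 Pathway activation was measured in ME-180 cells stably expressing beta-lactamase under NF-kB response element control. Substrate cleavage was read as the 460/530 nm emission shift after 5 hr compound incubation.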
Assay [4] in a line: qHTS assay to identify small molecule agonists of the NFkB signaling pathway - cell viability counter screen (AID 1159515; calls by dose curve; also: series mostly up to about 61 µM; nearly all actives have a fitted effect of over 55% in size). The essentials:
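Parallel cytotoxicity counter screen in ME-180 cells carrying an NFkB-response-element beta-lactamase reporter, 2,000 cells/well. Compound exposure lasted 5 hr at 37 C, 5% CO2. Cell viability was quantified by CellTiter-Glo luminescence.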

Assay [5] can be described thus: qHTS assay to identify small molecule agonists of the endoplasmic reticulum stress response signaling pathway (AID 1159516; active = well fitted activation curve with a large enough effect in the signal ratio in the repeat runs, not every such curve was filed as active; the % refers to the signal ratio). The essentials:
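Using a HeLa line with an ESRE-driven beta-lactamase gene, agonist activity was measured by FRET substrate fluorescence (460 and 530 nm emission) after cells were treated with compounds for 5 hr at 37 C and 5% CO2.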

Assay [6] is described as follows: qHTS assay to identify small molecule agonists of the endoplasmic reticulum stress response signaling pathway - cell viability counter screen (AID 1159517; calls by dose curve;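 also: HeLa cells carrying an ER stress response element beta-lactamase reporter; series mostly up to about 61 µM; nearly all actives have a fitted effect of over 50% in size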). The essentials: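 In parallel with the ESRE reporter read, cytotoxicity was scored by CellTiter-Glo luminescence (30 min, room temperature) on HeLa ESRE-bla cells dosed for 5 hr.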
Assay [7] can be described thus: qHTS assay to identify small molecule antagonists of the retinoid-related orphan receptor gamma (ROR-gamma) signaling pathway - cell viability counter screen (AID 1159520). Also: nearly all actives have a fitted effect of over 50% in size. The essentials:
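Tet-on ROR gamma CHO cells were given compounds for 2 hr, then doxycycline hyclate at 1 uM final, and incubated 16 hr at 37 C. Viability was measured as ATP content by CellTiter-Glo luminescence.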

Assay [8] is described as follows: qHTS assay to identify small molecule agonists of the AP-1 signaling pathway - cell viability counter screen (AID 1159525; calls by dose curve; also: nearly all actives have a fitted effect of over 55% in size). The essentials:
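Same-well cytotoxicity counter screen of the Tox21 10K library in ME-180 cells. The readout is ATP-dependent luminescence after 5 h compound treatment. Data are normalised to DMSO and tetra n-octyl ammonium bromide controls.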

The nature of assay [9]: qHTS assay to identify small molecule antagonists of the estrogen related receptor (ERR) signaling pathway - cell viability counter screen (AID 1224818).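 Also: series mostly up to about 46 µM; viability measured after 17.5 h of compound exposure.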 The essentials:
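Quantitative high-throughput viability counter screen in ERR cells. Compounds (DMSO) incubated 17.5 h at 37 C; read-out was CellTiter-Fluor fluorescence.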

Assay [10] is described as follows: qHTS assay to identify small molecule antagonists of the estrogen related receptor (ERR) signaling pathway (AID 1224819). The essentials: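 ERR reporter cell line (NTP) plated at 2,000 cells/well, settled 6 h at 37C/5% CO2, then exposed to LOPAC compounds for 18 h at 37C. One-Glo luciferase luminescence read after 30 min at room temperature.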
Assay [11] is described as follows: qHTS assay to identify small molecule agonists of the estrogen related receptor (ERR) signaling pathway (AID 1224820). The essentials:
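An ERR cell line provided by NTP was seeded at 2,000 cells per well and allowed to settle for 6 h before compounds in DMSO were added. After 18 h at 37 C, luciferase activity was measured by One-Glo luminescence.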

The subject of assay [12] is estrogen-related receptor alpha (ERRalpha) with PGC-1alpha coactivator, human. Description: qHTS assay to identify small molecule antagonists of the estrogen related receptor signaling pathway with the pleiotropic PPARgamma coactivator (PGC) (AID 1224821; calls by dose curve). The essentials: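 A PGC/ERR cell line supplied by NTP is seeded, allowed 6 h at 37 C, and treated with test compounds in DMSO for 18 h. Signal is then measured as luciferase luminescence using One-Glo.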

Assay [13] is described as follows: qHTS assay to identify small molecule antagonists of the estrogen related receptor signaling pathway with the pleiotropic PPARgamma coactivator (PGC) cell viability counter screen (AID 1224822; also: series mostly up to about 46 µM). The essentials:
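Cytotoxicity in the PGC/ERR cell line is assessed with CellTiter-Fluor, read as fluorescence intensity 30 min after reagent addition, following 17.5 h compound treatment at 37 C.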

For assay [14], the target named is Retinoic acid receptor RXR-alpha (Homo sapiens) (UniProt P19793). Description: qHTS assay to identify small molecule agonists of the RXR signaling pathway (AID 1159527; calls by dose curve; also: nearly all actives have a fitted effect of over 35% in size). The essentials: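 Compounds in DMSO were added to RXR-alpha-UAS-bla HEK 293T cells kept in 2% charcoal-stripped serum, and incubated 16 hr at 37 C with 5% CO2. Reporter signal came from a 2 hr B/G FRET substrate step.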
Retinoic acid receptor RXR-alpha (Homo sapiens), sequence (P19793 whole entry, looked up): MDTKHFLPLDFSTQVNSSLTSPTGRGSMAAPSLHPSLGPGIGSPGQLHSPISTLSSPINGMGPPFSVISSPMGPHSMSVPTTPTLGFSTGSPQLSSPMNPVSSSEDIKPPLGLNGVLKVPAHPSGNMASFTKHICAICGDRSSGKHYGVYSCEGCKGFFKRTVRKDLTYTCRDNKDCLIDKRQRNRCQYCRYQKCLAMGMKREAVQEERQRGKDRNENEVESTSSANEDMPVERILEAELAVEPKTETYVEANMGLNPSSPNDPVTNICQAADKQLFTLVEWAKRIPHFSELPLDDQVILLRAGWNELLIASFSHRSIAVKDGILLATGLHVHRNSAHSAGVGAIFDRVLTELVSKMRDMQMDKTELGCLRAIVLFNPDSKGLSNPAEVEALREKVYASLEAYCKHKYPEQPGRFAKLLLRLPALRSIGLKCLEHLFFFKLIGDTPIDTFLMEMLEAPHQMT

Assay [15] is described as follows: qHTS assay to identify small molecule agonists of the RXR signaling pathway - cell viability counter screen (AID 1159529). The essentials:
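Counter screen: CellTiter-Glo luminescence. Cells: RXR-alpha-UAS-bla HEK 293T. Medium: 2% charcoal-stripped FBS. Treatment: 16 h, 37 C. Reagent incubation: 30 min, RT.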

A short description of assay [16]: qHTS assay to identify small molecule antagonists of the retinoid acid receptor (RAR) signaling pathway - cell viability counter screen (AID 1159551). Also: nearly all actives have a fitted effect of over 35% in size. The essentials: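 ATP-based viability, C3RL4 cells, 6 h at 37 C with 1 uM final retinol co-added after compound; luminescence read 30 min post CellTiter-Glo, RT.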
A short description of assay [17]: qHTS assay to identify small molecule agonists of the AP-1 signaling pathway (AID 1159526; calls by dose curve).
Assay [18] is described as follows: qHTS assay to identify small molecule antagonists of the retinoic acid receptor (RAR) signaling pathway (AID 1159552; also: nearly all actives have a fitted effect of over 50% in size). The essentials: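 Antagonism of retinol-induced RARE reporter activity was measured in C3RL4 cells. Exposure to compounds and 1 uM final retinol lasted 6 hr at 37 C, with luminescence as endpoint.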
Assay [19] in a line: qHTS assay to identify small molecule agonists of the retinoic acid receptor (RAR) signaling pathway (AID 1159553). The essentials: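 Quantitative high-throughput format: the Tox21 10K library was tested on C3RL4 RARE-luciferase cells for 6 hr at 37 C and 5% CO2, with luminescence measured after a 30 min room-temperature reagent step.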

Records with an inconclusive call do not appear. The source made the active and inactive calls. Unless noted, calls follow the shape of the dose curve; as a rule, active = well fitted curve in the direction sought with a large enough effect in the repeat runs; inconclusive = weak or mixed curves; inactive = no such curve, though single readings can be large; an effect the other way counts as inactive or inconclusive.

Consider `CCCc1c(OCCCOc2ccc(OCC(=O)O)cc2)ccc(C(C)=O)c1O`, for which the Potency result in assay [1], in assay [2], in assay [7], in [10] and in assay [12] was “inactive” throughout. Further, the call in [3], in assay [4], in assay [5], in assay [6], in assay [8] and in assay [9] was inactive. For the same compound, the result in assay [11] and in assay [13] was inactive.
Regarding `CC1(C)O[C@@H]2C[C@H]3[C@@H]4CCC5=CC(=O)C=C[C@]5(C)[C@H]4[C@@H](O)C[C@]3(C)[C@]2(C(=O)CO)O1`, the Potency entry in assay [1], in assay [7], in [14], in assay [15] and in assay [16] was “inactive” throughout. Also, the compound was called inactive in assay [3], in [4], in [5], in assay [6] and in assay [8].
With `COc1ccc([C@@H]2Sc3ccccc3NC(=O)[C@@H]2O)cc1`, the Potency entry in [1], in assay [7] and in assay [16] was “inactive” throughout. The outcome in [3], in assay [4], in assay [5], in [6], in assay [8] and in assay [17] was inactive.
Regarding `O=C(N/N=C/c1ccc([N+](=O)[O-])o1)c1ccc(O)cc1`, the Potency result in [2], in [7] and in assay [15] was “inactive” in each case. The outcome in assay [3], in assay [4], in assay [5], in assay [6], in assay [8] and in assay [17] was inactive.
Consider `CCCCCC=CCC=CCCCCCCCC(=O)OCC`, for which, in [1], the Potency was 29.8 µM (active). Besides, the Potency entry in assay [2] and in [7] was “inactive” in each case. For the same compound, the compound was classed as inactive in assay [3], in [4], in [5], in assay [6], in [8] and in assay [17].
Turning to `CC(C)CCCCCCOC(=O)CCCCC(=O)OCCCCCCC(C)C`, the Potency entry in [1], in [2], in assay [7], in assay [14], in [15] and in assay [16] was “inactive” in each case. Moreover, the Potency entry in assay [18] and in assay [19] was “inactive” in each case. Moreover, the compound was classed as inactive in [3], in assay [4], in assay [5], in assay [6] and in assay [8].
In the case of `Cc1ccc(Nc2nccc(N(C)c3ccc4c(C)n(C)nc4c3)n2)cc1S(N)(=O)=O`, the Potency result in assay [1], in assay [2], in [7] and in assay [16] was “inactive” each time. Also, the call in assay [3], in assay [4], in assay [5], in assay [6], in assay [8] and in assay [17] was inactive.
As to `NC(=O)Cn1c(=O)cc(CCN2CCN(c3nccc4sccc34)CC2)c2ccc(F)cc21`, the Potency result in assay [1], in [2], in assay [7] and in assay [16] was “inactive” throughout. The call in assay [3], in assay [4], in [5], in assay [6] and in [8] was inactive.
Regarding `CCOC(=O)CC(=O)C(=O)OCC`, the Potency entry in assay [1], in assay [7], in assay [16], in assay [18] and in assay [19] was “inactive” throughout. Further, the compound was classed as inactive in assay [3], in [4], in assay [5], in assay [6], in assay [8] and in assay [17].
For `CSc1ccc(Oc2ccc(S(N)(=O)=O)cc2CN(C)C)cc1C`, the call in assay [3], in [4], in [5], in assay [6], in assay [8] and in [17] was inactive. Besides, the Potency entry in assay [7] and in [16] was “inactive” in each case.
Consider `OCCSc1ccccc1`, for which the Potency entry in [1], in assay [2], in assay [7] and in [16] was “inactive” in each case. Further, the compound was classed as inactive in assay [3], in [4], in assay [5], in [6], in [8] and in assay [17].
`CCCCCCCCCCOS(=O)(=O)O`: the Potency result in [1], in assay [7], in assay [15], in assay [16], in assay [18] and in assay [19] was “inactive” in each case. The compound was classed as inactive in [3], in assay [4], in assay [5], in [6] and in assay [8].
Take `COC(=O)CC(=O)C(C)(C)C`: the Potency result in [1], in assay [7] and in assay [16] was “inactive” in each case. Besides, the call in [3], in [4], in [5], in assay [6], in assay [8] and in assay [17] was inactive.
`CCC(C)=O`: the Potency entry in assay [1], in assay [2], in assay [7], in assay [16] and in [19] was “inactive” in each case. The compound was called inactive in [3], in [4], in [5], in [6], in assay [8] and in [17].
`CCc1c2c(nc3ccc(OC(=O)N4CCC(N5CCCCC5)CC4)cc13)-c1cc3c(c(=O)n1C2)COC(=O)[C@]3(O)CC`: the compound was classed as inactive in [3], in assay [4], in assay [5], in assay [6] and in assay [8]. Also, the Potency entry in assay [7], in assay [15] and in assay [16] was “inactive” each time.
Take `COC(=O)Nc1nc2ccc(C(=O)c3cccs3)cc2[nH]1`: the Potency result in [1], in assay [2], in assay [7], in [18], in [10] and in assay [12] was “inactive” each time. For the same compound, the result in assay [3], in [4], in assay [5], in assay [6], in assay [8] and in [9] was inactive. Moreover, the compound was called inactive in assay [11] and in assay [13].
Take `CCC(C(=O)OCCN(CC)CC)c1ccccc1` (stereo unspecified): the Potency entry in [1], in [7], in assay [14], in [15], in assay [18] and in assay [19] was “inactive” each time. The result in assay [3], in assay [4], in assay [5], in [6] and in assay [8] was inactive.
Regarding `CCOC(=O)c1ccccc1C`, the Potency result in assay [1], in assay [7], in assay [16], in assay [18] and in [19] was “inactive” each time. Moreover, the result in assay [3], in assay [4], in assay [5], in [6], in assay [8] and in assay [17] was inactive.

Values taken from PubChem BioAssay (Tox21).
